{"source": "ChEMBL document CHEMBL3988442", "about": "“University of Dundee, Small-Polar-MMV Screening Library” (2021)", "note": "The campaign covered roughly 48,000 compounds. About 13,000 (27%) showed an effect of 50% or more. The list shows a part of the results.", "data": [{"system": "Wolbachia pipientis", "assay": "Anti-Wolbachia Cell-Based Screen", "assay_type": "functional", "set-up": "scale not given: in the data most compounds retested in dose-response had high values", "settings": "5 µM", "units": {"Percent Effect": "%"}, "values": [{"smiles": "CCN(CCn1cccn1)Cc1nc(-c2cc(F)ccc2F)oc1C", "Percent Effect": -20.47}, {"smiles": "O=S(=O)(NCC1(O)CCOCC1)c1ccccc1Br", "Percent Effect": 8.924}, {"smiles": "CN(C)C[C@H]1C[C@H](CO)CN(C(=O)c2cc(S(N)(=O)=O)ccc2F)C1", "Percent Effect": -6.33}, {"smiles": "CCOCC(=O)Nc1ccc(N2CCSCC2)cc1C", "Percent Effect": -9.938}, {"smiles": "Cn1cccc1C(=O)N1CCCCC1c1[nH]ncc1S(C)(=O)=O", "note": "(stereo not drawn)", "Percent Effect": 102.3}, {"smiles": "Cc1cccnc1NC(=O)C(C)Cn1nc(C(F)(F)F)cc1C", "note": "(stereo not drawn)", "Percent Effect": 5.887}, {"smiles": "O=C(Nc1cc(-c2cccnc2)no1)C1CCC1", "Percent Effect": 9.123}, {"smiles": "O=C(O)C1(Cc2ccc(Cl)cc2)CCN(c2ncccc2F)CC1", "Percent Effect": 4.468}, {"smiles": "O=C(c1cccs1)N1CCCn2cnc(COCC3CC3)c2C1", "Percent Effect": 6.591}, {"smiles": "CCN1CCN(Cc2c(-c3ccco3)[nH]c3ncccc23)CC1", "Percent Effect": 126}, {"smiles": "Cc1cc(CN2CCC(C3CCN(CCc4ccccc4)CC3)C2)[nH]n1", "note": "(stereo not drawn)", "Percent Effect": -2.584}, {"smiles": "O=C(Nc1nncs1)NC1CCOc2ccccc21", "note": "(stereo not drawn)", "Percent Effect": 13.17}, {"smiles": "CCc1cc(NCCS(=O)(=O)N(C)C)nc(N2CCOCC2)n1", "Percent Effect": 7.02}, {"smiles": "CC(C)(C)n1ccc(C(=O)N2CCCC(c3ccc(C(=O)O)cc3)C2)c1", "note": "(stereo not drawn)", "Percent Effect": -5.053}, {"smiles": "Cc1nc(C(=O)N2CCC3(CC2)CC(=O)N(CC2CCCO2)C3)cs1", "note": "(stereo not drawn)", "Percent Effect": 9.74}, {"smiles": "CC1COCCN1C(=O)COc1ccc(Oc2ccccn2)cc1", "note": "(stereo not drawn)", "Percent Effect": 102.9}, {"smiles": "O=C(c1ccoc1)N1CCC2(C1)CN(c1ncc(F)cn1)C2", "Percent Effect": 0.03212}, {"smiles": "CC(=O)NCCNC(=O)c1cnc(-c2ccccc2)nc1", "Percent Effect": -5.417}, {"smiles": "CS(=O)(=O)CCCC(=O)Nc1cc(-c2cccc(F)c2F)n[nH]1", "Percent Effect": 87.07}, {"smiles": "CN(C)C(=O)c1cccc(CCNS(C)(=O)=O)c1", "Percent Effect": -0.05313}, {"smiles": "CCC[C@@H](NC(N)=O)C(=O)N1CCc2c(Cl)cccc2C1", "Percent Effect": 5.459}, {"smiles": "COc1cccc2c(=O)n(Cc3cc(C4CC4)[nH]n3)cnc12", "Percent Effect": 104.8}, {"smiles": "CCc1cnc(CNc2cccc3c2CCN(S(=O)(=O)CC)C3)o1", "Percent Effect": -1.845}, {"smiles": "CN(C)C(=O)N1CC[C@@H](O)[C@@H]1Cc1ccccc1", "Percent Effect": 109.4}, {"smiles": "O=C(C1CCC2(CCN(CC3CC3)CC2)O1)N1CCCC1.O=C(O)C(F)(F)F", "note": "(stereo not drawn)", "Percent Effect": -8.008}, {"smiles": "CC(C)S(=O)(=O)NCC1CCCN(C(=O)c2ccc(F)cc2)C1", "note": "(stereo not drawn)", "Percent Effect": -11.51}, {"smiles": "Cc1cc(C(=O)NCC(F)(F)F)c2c(C3CCCN3)noc2n1", "note": "(stereo not drawn)", "Percent Effect": 103.2}, {"smiles": "O=C(C1=CCCCC1)N1CCO[C@H]2[C@H](Oc3ccccn3)CC[C@@H]21.O=C(O)C(F)(F)F", "Percent Effect": -5.477}, {"smiles": "O=C(Nc1cccc(N2CCN(CC3CC3)CC2)c1)C1CCCO1", "note": "(stereo not drawn)", "Percent Effect": -16.14}, {"smiles": "CC(C)N1CCC(C(=O)N(C)C(C)c2ccon2)CC1", "note": "(stereo not drawn)", "Percent Effect": -1.072}, {"smiles": "CC(C)(C)c1oc(C(N)=O)cc1CN1CCCCC(N)C1", "note": "(stereo not drawn)", "Percent Effect": -6.99}, {"smiles": "Cc1cnn(C2CCCN(C(=O)c3ccc(NC4CC4)nc3)C2)c1", "note": "(stereo not drawn)", "Percent Effect": 77.38}, {"smiles": "CCOC(=O)N1CCC(N2Cc3ncccc3C2=O)CC1", "Percent Effect": -7.226}, {"smiles": "O=C(c1ccco1)N(CC(F)(F)F)C1CCCOC1", "note": "(stereo not drawn)", "Percent Effect": -12.11}, {"smiles": "CC(C)NC(=O)c1cc2c(s1)CCN2c1ncccn1", "Percent Effect": 92.76}, {"smiles": "Cc1noc(-c2ccc(N3CCCC(C(=O)c4nccn4C)C3)nc2)n1", "note": "(stereo not drawn)", "Percent Effect": 20.25}, {"smiles": "CN(CCC(O)c1ccccc1)c1cc(N2CCOCC2)ncn1", "note": "(stereo not drawn)", "Percent Effect": 3.711}, {"smiles": "CC1CCCCN1C(=O)c1ccc(Br)s1", "note": "(stereo not drawn)", "Percent Effect": 10.55}, {"smiles": "Fc1ccc(OCc2nnc([C@H]3CCN(Cc4ccncc4)C3)o2)cc1", "Percent Effect": 12.6}, {"smiles": "CNC(=O)[C@H]1C[C@@H]2CN(C(=O)c3ccco3)C[C@@H]2N1S(C)(=O)=O", "Percent Effect": 10.85}, {"smiles": "CC(C)N(CCNc1nc(C2CCCC2)nc2c1cnn2C)C(C)C", "Percent Effect": -18.52}, {"smiles": "CC(C)NC(=O)COc1cccc(-c2nc(C(C)C)no2)c1", "Percent Effect": 105.1}, {"smiles": "Cc1noc([C@@H]2C[C@H]3CN(C(=O)C4CCN(C)CC4)C[C@H]3O2)n1.O=C(O)C(F)(F)F", "Percent Effect": 11.84}, {"smiles": "Cc1cnc(C(=O)NCc2ccc3c(c2)CCCN3C)cn1", "Percent Effect": 101.2}, {"smiles": "Cc1ncc(COc2cccc3c2NC(=O)CO3)s1", "Percent Effect": -10.58}, {"smiles": "CNC(=O)c1c(C)cccc1NCC(=O)Nc1cc(C)nn1C", "Percent Effect": -2.295}, {"smiles": "Cc1ccc(C)c(-n2cc(CN3CC[C@@H](O)C3)c(-c3ccccc3)n2)c1", "Percent Effect": 7.715}, {"smiles": "Cc1cc(C(=O)N2C[C@@H]3[C@@H](CN(C)CCc4ccccn4)[C@@H]3C2)c(C)o1", "Percent Effect": -1.529}, {"smiles": "O=C1CC[C@H]2CN(Cc3ncc[nH]3)CC[C@H]2N1CC1CCNCC1", "Percent Effect": -8.264}, {"smiles": "Cc1noc(C)c1C(=O)N1Cc2ncn(C)c2C(COCC2CC2)C1.O=C(O)C(F)(F)F", "note": "(stereo not drawn)", "Percent Effect": 110.4}, {"smiles": "CC1CN(C(=O)c2cscn2)c2ccccc2S1", "note": "(stereo not drawn)", "Percent Effect": -14.12}, {"smiles": "CC(NC(=O)N(C)Cc1ccncc1)c1cn(-c2ccccc2)nn1", "note": "(stereo not drawn)", "Percent Effect": -5.138}, {"smiles": "Cc1cnn(C2CN(Cc3nnc(C4CC4)o3)C2)c1", "Percent Effect": 1.311}, {"smiles": "CCc1ncnc2c1CCN(C(=O)c1cccn1C)CC2", "Percent Effect": -9.929}, {"smiles": "Cc1nnc(N2CCOC(Cn3cccn3)C2)c(C#N)c1C", "note": "(stereo not drawn)", "Percent Effect": -2.698}, {"smiles": "CC1CN(Cc2noc(C3CC3)n2)CCN1Cc1nccn1C", "note": "(stereo not drawn)", "Percent Effect": -7.382}, {"smiles": "Cc1ccc(F)c(S(=O)(=O)NCc2[nH]ncc2Br)c1", "Percent Effect": -8.756}, {"smiles": "N#Cc1cnc2ccccc2c1N1CCN(C(=O)C2CCC2)CC1", "Percent Effect": 4.022}, {"smiles": "COCCN1CCC(c2cncc(N(C)C)n2)CC1", "Percent Effect": 88.64}, {"smiles": "CCn1cc(N2Cc3nc(N4CCOCC4)ncc3C2=O)cn1", "Percent Effect": 28.99}, {"smiles": "Cn1cc(CN2CCc3ncn(C)c3C2COCc2cccnc2)cn1", "note": "(stereo not drawn)", "Percent Effect": -2.593}, {"smiles": "CCn1cc(CN2CC3CCCN3C[C@H]2C)c(C)n1", "note": "(stereo partly drawn)", "Percent Effect": -10.13}, {"smiles": "COCc1ncc(CN2CC(Oc3c(C)cccc3C)C2)cn1", "Percent Effect": 2.359}, {"smiles": "Cn1ncnc1NCc1ccc(Br)cc1", "Percent Effect": 79.22}, {"smiles": "O=S(=O)(NCc1ccccc1Cn1cncn1)N1CCCCC1", "Percent Effect": 112.9}, {"smiles": "CN(C)CCNC(=O)c1cc2c(s1)CCN2S(C)(=O)=O", "Percent Effect": 114.7}, {"smiles": "Cc1ccc(CN2CCN(Cc3nccn3C)[C@H]3CS(=O)(=O)C[C@H]32)o1", "Percent Effect": 91.25}, {"smiles": "CSCCN1CCC(NC(=O)c2cccc(C3CCCNC3)c2)CC1", "note": "(stereo not drawn)", "Percent Effect": 92.44}]}]}
